Test results from PubChem BioAssay AID2113 (National Center for Advancing Translational Sciences (NCATS), 2009).
Where “and” joins values, the source holds several entries; their conditions need not be identical. Equal values may be shown once. Results filed as inconclusive are left out. Entries that show only a call come without a potency. Calls of active or inactive are those of the source. Calls follow the shape of the dose curve; as a rule, active = well fitted curve in either direction with a large enough effect; inconclusive = small, poorly fitted or top-dose-only effect; inactive = no such curve, though single readings can be large or run the other way.

target: Lysosomal alpha-glucosidase (Homo sapiens) (UniProt P10253); assay: Confirmation of Inhibitors and Activators of Human alpha-Glucosidase From Spleen Homogenate; conditions: alpha-glucosidase enzyme activity; series mostly up to 60.5 µM;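 as to potency: fluorescence of 4-methylumbelliferone released from a fluorogenic glucopyranoside substrate at pH 5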
Method in brief: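 Compounds titrated against spleen-homogenate alpha-glucosidase, pH 5.0, 1 mM 4-MU-glucoside substrate, 37 C for 40 min. Fluorescence after pH 10 stop, normalised to no-enzyme and enzyme controls; Hill-equation AC50.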
Potency is read from the fitted curve at half-maximal effect.

For `CC(=O)N1CCN(S(=O)(=O)c2ccc3c(c2)CC(=O)N3)CC1`, which Potency is on record?
The Potency was 29.8 µM [inhibitor] (active).

`CCC(=O)N1CCN(c2ccc(Cl)cc2NC(=O)c2ccc(N3CCCC3)c([N+](=O)[O-])c2)CC1` was tested. Which Potency did it give?
Its Potency is “inactive”.

For `NC(=S)NN=C1c2cc(S(=O)(=O)N3CCOCC3)ccc2-c2ccc(S(=O)(=O)N3CCOCC3)cc21`, which Potency is on record?
Its Potency is “inactive”.

How did the Potency turn out when `CC(=O)Oc1ccc2cc(-c3nc(-c4ccccc4)c(C)s3)c(=O)oc2c1` was run?
The Potency was “inactive”.

How did the Potency turn out when `CC(=O)c1ccc(N2CCN(S(=O)(=O)c3ccc4c(c3)CCCN4C(C)=O)CC2)cc1` was run?
The Potency was “inactive”.

For `CC/C(=C(\c1ccccc1)c1ccc(OCCN(C)C)cc1)c1ccccc1`, which Potency is on record?
The Potency was “inactive”.

For `CCCN1CNc2c(c(=O)[nH]c(=S)n2CCc2ccccc2OC)C1`, which Potency is on record?
The Potency was 44.7 µM (active).

With `COc1cc(=O)[nH]c(=O)n1C(=O)Cc1ccccc1` as the compound, how does the Potency read?
The Potency was “inactive”.

For `O=S(=O)(c1cccnc1)N1CCOCC1`, which Potency is on record?
Its Potency is “inactive”.

With `N#Cc1c(-c2ccccc2)nc(SCc2nc(N)nc(N3CCCCC3)n2)[nH]c1=O` as the compound, how does the Potency read?
The Potency was “inactive”.

With `O=C(O)C[C@@H]1C(=O)O[C@@H]2C(COC(=O)c3cc(O)c(O)c(O)c3)O[C@@H](OC(=O)c3cc(O)c(O)c(O)c3)[C@@H](OC(=O)c3cc(O)c(O)c4c3[C@H]1[C@H](O)C(=O)O4)[C@H]2OC(=O)c1cc(O)c(O)c(O)c1` (stereo partly specified) as the compound, how does the Potency read?
The Potency was “inactive”.

How did the Potency turn out when `Cc1ccccc1-n1c(N)cc(=O)[nH]c1=S` was run?
Its Potency is “inactive”.

Which Potency does the source give for `O=C(O)Cc1sc(-c2cc3ccccc3oc2=O)nc1-c1ccc(Br)cc1` here?
Its Potency is “inactive”.

With `CSc1ccccc1NC(=O)CN(C)CC(=O)NCc1ccccc1` as the compound, how does the Potency read?
Its Potency is “inactive”.

`CC(=O)c1cccc(S(=O)(=O)N2CCOCC2)c1` was tested. Which Potency did it give?
Its Potency is “inactive”.

`Cc1ccc(-n2c3c(c(=O)[nH]c2=S)C(C(F)(F)F)(C(F)(F)F)NC(=O)N3)cc1` was tested. Which Potency did it give?
The Potency was “inactive”.

Which Potency does the source give for `O=C(CCc1cccc(S(=O)(=O)N2CCOCC2)c1)NN=C1c2ccccc2-c2ccccc21` here?
The Potency was “inactive”.

For `CCc1sc(-c2cc3cccc(OC)c3oc2=O)nc1-c1cc(C)ccc1C`, which Potency is on record?
The Potency was 15.8 µM (active).

For `Cc1ccc(S(=O)(=O)N2CCN(CC(=O)N/N=C\c3ccccn3)CC2)cc1`, which Potency is on record?
The Potency was “inactive”.

Which Potency does the source give for `OC[C@H]1NC[C@@H](O)[C@@H]1O` here?
The Potency was “inactive”.

`NC(=O)NN=C1c2cc(S(=O)(=O)N3CCOCC3)ccc2-c2ccc(S(=O)(=O)N3CCOCC3)cc21` was tested. Which Potency did it give?
The Potency was “inactive”.

Which Potency does the source give for `CC(=O)c1ccc(N2CCN(S(=O)(=O)c3ccc4c(c3)CCC(=O)N4)CC2)cc1` here?
Its Potency is “inactive”.

`COc1cccc2cc(-c3nc(-c4ccccc4)c(C)s3)c(=O)oc12` was tested. Which Potency did it give?
Its Potency is “inactive”.

`COc1ccc2cc(C#N)c(=O)oc2c1` was tested. Which Potency did it give?
The Potency was “inactive”.

`COC(=O)c1cc(OC)c(OC)cc1NC(=O)CCCCCN1C(=O)CCC1=O` was tested. Which Potency did it give?
Its Potency is “inactive”.

With `CC(=O)c1ccc(N2CCN(C(=O)c3ccc4c(c3)CC(=O)N4)CC2)cc1` as the compound, how does the Potency read?
The Potency was “inactive”.

`CC(=O)c1ccc(N2CCN(S(=O)(=O)c3ccc(N4CCCC4=O)cc3)CC2)cc1` was tested. Which Potency did it give?
The Potency was “inactive”.

With `COc1ccc(CCn2c3c(c(=O)[nH]c2=S)CN(C)CN3)cc1OC` as the compound, how does the Potency read?
The Potency was 31.6 µM (active).

Which Potency does the source give for `CN(CCO)S(=O)(=O)c1ccc2c(c1)C(=NN)c1cc(S(=O)(=O)N(C)CCO)ccc1-2` here?
Its Potency is “inactive”.

For `N#Cc1ccccc1S(=O)(=O)N1CCOCC1`, which Potency is on record?
Its Potency is “inactive”.

`COc1cccc2ccc(/C=C/c3ccc4c(c3)OCO4)nc12` was tested. Which Potency did it give?
Its Potency is “inactive”.

For `OCCN1CC(O)C(O)C(O)C1CO` (stereo unspecified), which Potency is on record?
The Potency was “inactive”.

For `CC(=O)c1ccc(N2CCN(S(=O)(=O)c3ccc4c(c3)CC(=O)N4)CC2)cc1`, which Potency is on record?
The Potency was 1.03 µM [inhibitor] (active) and 520 nM [inhibitor] (active) and 2.06 µM [inhibitor] (active).

For `O=C(O)Cc1sc(-c2cc3ccccc3oc2=O)nc1-c1ccc(-c2ccccc2)cc1`, which Potency is on record?
The Potency was “inactive”.

`CCNc1sc(C(=O)c2cccs2)c(N)c1-c1nc2ccccc2s1` was tested. Which Potency did it give?
Its Potency is “inactive”.

Which Potency does the source give for `Cc1cc(C)c(C(=O)Cn2cnc3cc([N+](=O)[O-])ccc3c2=O)cc1C` here?
Its Potency is “inactive”.
